# Bioassay records deposited in PubChem by National Center for Advancing Translational Sciences (NCATS).
# Most compounds without a hit are left out; they make up all but 7.3% or so of the library.
# HEK293 viab = reduces viability of HEK-293 SNCA reporter cells; Potency, µM (top dose mostly 57.1 µM), for inactives: top-dose activity change, negative = cytotoxicity, most hits filed as cytotoxic; 0.12% of 150,000 active; AID 1671193; HEK-293-SNCA-luc viability, GF-AFC fluorescence, 24 h;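 further: potency means the concentration at half of the fitted maximal effect; 0% = DMSO-treated cells and -100% = medium-only wells without cells; nearly all actives have a fitted effect of over 30% in size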
#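 HEK-293-SNCA-luc cells (1500/well) plated 24 h, then exposed 24 h to a dilution series; GF-AFC added 30 min at 37C, fluorescence 405/540 nm; normalised to medium-only and DMSO wells, Hill fit.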
# 3T3 cytotox = cytotoxic compounds in NIH 3T3 cells; AID 1345082; NIH 3T3 viability, CellTiter-Glo ATP luminescence, 48-72 h; Potency, µM (highest dose often 96.7 µM), inactives show at the highest dose activity change, negative = cytotoxicity, usual class: inhibitors; 4.3% of 94,000 active; further: potency means the concentration at half of the fitted maximal effect; nearly all actives have a fitted effect of over 55% in size
#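 First NIH 3T3 cells are plated at 400 cells/well; next compound is pinned in; then plates incubate 48 or 72 hr at 37 °C; finally CellTiter-Glo is added and luminescence read after 10 min.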
# FLuc inh = inhibitors of firefly (Photinus pyralis) luciferase | P08659 | purified P. pyralis luciferase, luminescence, biochemical | AID 1347043 | 2.5% of 76,000 active | Potency, µM (series often up to 115 µM), actives largely listed as inhibitors; further: potency means the concentration at half of the fitted maximal effect; nearly all actives have a fitted effect of over 65% in size
# Target sequence (P08659 whole entry, looked up): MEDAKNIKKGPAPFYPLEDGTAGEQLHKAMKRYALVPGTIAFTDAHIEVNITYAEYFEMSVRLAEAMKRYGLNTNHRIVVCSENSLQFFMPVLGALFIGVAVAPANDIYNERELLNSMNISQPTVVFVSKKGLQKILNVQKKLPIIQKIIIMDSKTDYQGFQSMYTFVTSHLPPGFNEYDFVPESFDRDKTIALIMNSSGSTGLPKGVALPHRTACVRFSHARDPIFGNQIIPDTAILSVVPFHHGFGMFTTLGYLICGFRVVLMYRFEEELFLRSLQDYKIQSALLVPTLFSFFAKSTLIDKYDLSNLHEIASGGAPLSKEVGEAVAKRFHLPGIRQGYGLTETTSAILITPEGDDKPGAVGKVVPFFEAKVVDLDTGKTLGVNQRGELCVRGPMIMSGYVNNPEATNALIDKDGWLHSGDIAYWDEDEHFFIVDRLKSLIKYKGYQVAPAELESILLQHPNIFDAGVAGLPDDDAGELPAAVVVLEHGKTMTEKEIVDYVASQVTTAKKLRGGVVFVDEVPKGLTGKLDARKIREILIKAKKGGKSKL
#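 Luminescence read by CCD imaging after purified firefly luciferase (10nM final) was added to substrate buffer holding 10uM D-luciferin and 10uM ATP, pH 7.5, pre-dosed with compound.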
# HEK293 tox = cytotoxic compounds in HEK 293 cells. 6.6% of 94,000 active. HEK 293 viability, ATP luminescence (CellTiter-Glo), 48-72 h. Potency, µM (series often up to 115 µM), without a hit: at the highest dose activity change, negative = cytotoxicity, usual class: inhibitors; further: potency means the concentration at half of the fitted maximal effect; nearly all actives have a fitted effect of over 60% in size
#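 ATP-coupled CellTiter-Glo luminescence served as viability read-out, recorded 10 min after reagent addition at room temperature. HEK 293 cells, 250 cells/well, had been incubated with pintool-transferred compound for 48 or 72 hr at 37 degree Celsius.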
# IP6K1 inh = blocks human inositol hexakisphosphate kinase 1 | IP6K1 kinase, ADP-Glo luminescence, 2 h; active compounds read low | Q92551 | AID 1645851 | 0.81% of 140,000 active | activity change, % (series mostly up to about 58 µM); in the data active means activity change below about -25%
#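 ADP-Glo luminescence measures ADP made by human IP6K1 during a 2 h RT reaction with ATP/IP6 (mix at 1.3 mM/130 uM); top library doses 57.5 and 19.1 uM final.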
# SNCA expr inhib = reduces expression of the alpha-synuclein gene | HEK-293 SNCA-luciferase knock-in, luminescence, 24 h | 0.17% of 140,000 active | AID 1671194 | Potency, µM (titrated, usually from 57.2 µM), for the others: at the top dose activity change, negative = inhibition, actives largely listed as inhibitors;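 further: potency means the concentration at half of the fitted maximal effect; plate controls were DMSO cells for no effect and cell-free wells for full effect; nearly all actives have a fitted effect of over 45% in size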
# Numbers without * were called inactive; i = inactive; ? = inconclusive; . = not tested or not shown; [ ] = remark or other dose. Unless noted, the call rests on the fitted dose curve; in most records, active means well fitted curve in the direction sought with a large enough effect; inconclusive means small, poorly fitted or top-dose-only effect, or another doubt; inactive means no such curve, though single readings can be large; an effect the other way counts as inactive or inconclusive. Unless noted, on the % scale 0 is the no-effect control and ±100 the full control effect.
SMILES,HEK293 viab,3T3 cytotox,FLuc inh,HEK293 tox,IP6K1 inh,SNCA expr inhib
CC[C@H]1CN2CC[C@H]1C[C@@H]2COC(=O)Nc1cccc2ccccc12,1.5%[87.6 µM],50.1µM*,i,?,2.3,8.6%[87.6 µM]
CN1CCN(C(=O)Cc2c[nH]c3ncc(-c4ccc(Cl)cc4)cc23)CC1,3.2%[87.6 µM],28.2µM*,22.4µM*,100µM*,-10.0,-15.3%[87.6 µM]
COCCn1c(C)cc(C(=O)NC2CCc3nnc(C4CC4)n3CC2)c1C (centres undefined),-0.4%,-3.3%,i,-2.0%,-3.5,9.8%
COc1ccc(CC(=O)N2[C@H]3CC[C@@H]2c2cnc(-c4ccc(F)cc4)nc2C3)cc1OC,-1.8%,-18.8%,i,79.4µM*,0.5,-11.8%
CCOC(=O)CN1C(=O)[C@@H]2[C@H](c3ccccc31)[C@@H](C(=O)OCC)[C@@H](c1ccccc1)N2C(=O)C1CC1,.,-33.5%,.,?,-2.5,.
Cc1nc(-c2ccc(C(F)(F)F)cc2)cc([C@H]2CN3CC[C@H]2C[C@@H]3CNC(=O)N2CCOCC2)n1,6.0%,?,i,?,7.7,-14.7%
Cc1nonc1CC(=O)N1C[C@H](O)[C@@H](N2CCC(O)CC2)C1,-3.8%,-14.8%,i,-35.3%,13.9,-8.7%
CC(C)CN1Cc2ccccc2-n2ccnc2C12CCN(C(=O)c1ccc(F)cc1)CC2,-11.6%,i,i,?,20.2,-15.3%
COc1ccc(S(=O)(=O)NC[C@H]2C[C@@H]3CCN2C[C@@H]3CN2CCc3ccccc32)cc1,-22.7%[87.6 µM],39.8µM*,i,28.2µM*,-6.4,-15.0%[87.6 µM]
Cn1cc(-c2cnc3[nH]cc(CC(=O)N4CCN(Cc5ccccc5)CC4)c3c2)cn1,0.7%[87.6 µM],39.8µM*,?,?,-3.5,-4.9%[87.6 µM]
COc1ccccc1-c1cc([C@H]2CN3CC[C@H]2C[C@@H]3CNS(=O)(=O)c2ccccc2)n(C)n1,9.5%,31.6µM*,i,?,6.6,7.0%
CN(C1CCNCC1)C1CCOCC1,6.1%,-8.0%,i,i,2.4,18.6%
CN1CCN(C(=O)Cc2c[nH]c3ncc(-c4ccc(F)c(Cl)c4)cc23)CC1,1.9%[87.6 µM],28.2µM*,i,79.4µM*,1.1,5.4%[87.6 µM]
COc1cc2c(cc1OCC1CC1)NC(=O)C21CCN(c2ncc(C(C)C)cn2)CC1,5.0%[87.6 µM],79.4µM*,i,100µM*,-25.0,?
COc1ccc(-c2cc([C@H]3CN4CC[C@H]3C[C@@H]4CNS(=O)(=O)c3ccc(C)cc3)n(C)n2)cc1OC,-1.0%,22.4µM*,i,39.8µM*,-8.6,4.3%
Cc1nc(-c2ccccc2)cc([C@H]2CN3CC[C@H]2C[C@@H]3CNC(=O)N2CCOCC2)n1,-1.7%[87.6 µM],89.1µM*,i,?,12.7,2.2%[87.6 µM]
Cc1ccc(S(=O)(=O)NC[C@H]2C[C@@H]3CCN2C[C@@H]3CN2CCCCC2)cc1,-18.7%[87.6 µM],-22.7%[174 µM],i,?,-6.6,15.8%[87.6 µM]
COc1cccc(CC(=O)N2[C@H]3CC[C@@H]2c2cnc(-c4ccc(F)cc4)nc2C3)c1,-21.4%,?,i,31.6µM*,15.8,?
Cc1nc(-c2ccccc2Br)cc([C@H]2CN3CC[C@H]2C[C@@H]3CNC(=O)Nc2ccc(Cl)cc2)n1,-3.4%,35.5µM*,i,22.4µM*,3.8,?
COc1ccccc1-c1cc([C@H]2CN3CC[C@H]2C[C@@H]3COC(=O)Nc2ccc(C(C)C)cc2)n(C)n1,-7.9%,22.4µM*,i,28.2µM*,-9.3,-9.9%
CCc1cnc(N2CCC3(CC2)C(=O)Nc2cc(OCC4CC4)c(OC)cc23)nc1,-1.7%[87.6 µM],100µM*,i,112µM*,-15.2,-12.9%[87.6 µM]
C=C1C(=O)CC2OC2(C)CC2OC(=O)C(=C)C2C(O)C1OC(=O)/C(C)=C\C (centres undefined),?,.,.,.,-10.7,.
Cc1nc(-c2ccc(C(F)(F)F)cc2)cc([C@H]2CN3CC[C@H]2C[C@@H]3CNC(=O)C(C)(C)C)n1,-10.7%,20µM*,i,39.8µM*,7.1,?
